The nature of experiment [1]: qHTS assay to identify small molecule antagonists of the thyroid receptor (TR) signaling pathway (AID 743065). Further: nearly all actives have a fitted effect of over 55% in size. Further: potency means the concentration at half of the fitted maximal effect. The method, boiled down: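 GH3.TRE-Luc rat pituitary cells (two TREs driving luciferase) were dosed with compound, then stimulated with 1 nM T3 (final) for 23.5 h at 37 C. ONE-Glo luminescence was the read-out, with CellTiter-Fluor fluorescence as the cytotoxicity counter-screen.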
A general note: qHTS replaces the single test concentration by a dilution series.

Experiment [2] concerns thyroid hormone receptor (rat, GH3 cells). Description: qHTS assay to identify small molecule agonists of the thyroid receptor (TR) signaling pathway (AID 743066; calls by dose curve).
Experiment [3] is described as follows: qHTS assay to identify small molecule antagonists of the estrogen receptor alpha (ER-alpha) signaling pathway - cell viability counter screen (AID 743074; calls by dose curve;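 further: HEK293 cells carrying ER-alpha-UAS-bla reporter stimulated with 17beta-estradiol; nearly all actives have a fitted effect of over 45% in size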; further: potency means the concentration at half of the fitted maximal effect).
A short description of experiment [4]: qHTS assay to identify small molecule antagonists of the estrogen receptor alpha (ER-alpha) signaling pathway using the BG1 cell line - cell viability counter screen (AID 743081).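 Further: compound given together with 17beta-estradiol as the ER stimulus; nearly all actives have a fitted effect of over 45% in size.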 Further: potency means the concentration at half of the fitted maximal effect.
The next experiment deals with Aromatase (Homo sapiens) (UniProt P11511). Kind of experiment: qHTS assay to identify aromatase inhibitors (AID 743083). Further: nearly all actives have a fitted effect of over 55% in size. Further: potency means the concentration at half of the fitted maximal effect.
Aromatase (Homo sapiens), sequence (P11511 whole entry, looked up): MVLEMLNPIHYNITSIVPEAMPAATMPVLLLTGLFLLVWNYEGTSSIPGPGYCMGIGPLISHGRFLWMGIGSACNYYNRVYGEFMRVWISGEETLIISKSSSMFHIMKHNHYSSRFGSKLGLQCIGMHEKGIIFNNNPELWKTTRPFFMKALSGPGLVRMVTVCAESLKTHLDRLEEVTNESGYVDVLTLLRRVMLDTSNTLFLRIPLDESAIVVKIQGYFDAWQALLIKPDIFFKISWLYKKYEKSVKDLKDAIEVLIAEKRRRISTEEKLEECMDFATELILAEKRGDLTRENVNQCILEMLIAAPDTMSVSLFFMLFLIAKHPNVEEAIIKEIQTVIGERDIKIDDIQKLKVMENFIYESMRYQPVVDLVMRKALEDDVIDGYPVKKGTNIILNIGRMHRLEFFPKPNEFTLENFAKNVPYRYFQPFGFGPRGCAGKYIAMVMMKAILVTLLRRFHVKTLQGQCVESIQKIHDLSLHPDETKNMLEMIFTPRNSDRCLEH
Experiment [5] is described as follows: qHTS assay to identify aromatase inhibitors - cell viability counter screen (AID 743084).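 Further: cells stimulated with testosterone during compound exposure; nearly all actives have a fitted effect of over 55% in size.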 Further: potency means the concentration at half of the fitted maximal effect.
Experiment [6] deals with Aryl hydrocarbon receptor (Homo sapiens) (UniProt P35869). Kind of experiment: qHTS assay to identify small molecule that activate the aryl hydrocarbon receptor (AhR) signaling pathway (AID 743085). Further: nearly all actives have a fitted effect of over 15% in size. Further: potency means the concentration at half of the fitted maximal effect.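 On activation: HG2L7.5c1 human HepG2 liver cells with stably integrated DRE-driven firefly reporter; series mostly up to about 70 µM.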 In short, it runs like this:
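Stably transfected human liver carcinoma cells (HG2L7.5c1; 20 DRE-firefly luciferase) were incubated 5 h, dosed, and kept 24 h at 37C. Agonism was scored from increased luciferase luminescence.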

A short description of experiment [7]: qHTS assay to identify small molecule that activate the aryl hydrocarbon receptor (AhR) signaling pathway - cell viability counter screen (AID 743086). Further: nearly all actives have a fitted effect of over 45% in size. Further: potency means the concentration at half of the fitted maximal effect. The method, boiled down:
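HepG2-AhR-luc (HG2L7.5c1) cells, 4000/well, treated 24 h at 37 C with compound; viability measured as CellTiter-Fluor fluorescence after 30 min in the same wells as the luciferase read.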

The target of experiment [8] is Peroxisome proliferator-activated receptor gamma (Homo sapiens) (UniProt P37231). Description: qHTS assay to identify small molecule agonists of the peroxisome proliferator-activated receptor gamma (PPARg) signaling pathway (AID 743094; active means well fitted activation curve with a large enough effect in the signal ratio in the repeat runs, not every such curve was filed as active; the % refers to the signal ratio). In short, it runs like this: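 Beta-lactamase FRET fluorescence was the read-out after a 1 h room-temperature substrate step, following 17 h compound treatment at 37C of HEK293H cells expressing a UAS-driven bla reporter responsive to PPARg.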
Peroxisome proliferator-activated receptor gamma (Homo sapiens), sequence (P37231 whole entry, looked up): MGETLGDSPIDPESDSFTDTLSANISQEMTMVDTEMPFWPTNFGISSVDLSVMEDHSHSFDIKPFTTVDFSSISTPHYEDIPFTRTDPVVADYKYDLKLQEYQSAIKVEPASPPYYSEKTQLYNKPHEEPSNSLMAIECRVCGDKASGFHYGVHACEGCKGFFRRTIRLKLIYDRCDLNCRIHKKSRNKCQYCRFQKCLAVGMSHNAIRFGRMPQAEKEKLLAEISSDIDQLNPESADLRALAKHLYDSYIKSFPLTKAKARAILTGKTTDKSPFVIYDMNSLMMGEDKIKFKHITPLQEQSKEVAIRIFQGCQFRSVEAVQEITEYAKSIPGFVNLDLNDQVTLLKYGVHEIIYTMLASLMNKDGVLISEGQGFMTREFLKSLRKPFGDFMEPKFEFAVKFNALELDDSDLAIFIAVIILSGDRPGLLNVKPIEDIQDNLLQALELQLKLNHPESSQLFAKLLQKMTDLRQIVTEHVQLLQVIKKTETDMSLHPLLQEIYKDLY

Experiment [9] shares this target. Kind of experiment: qHTS assay to identify small molecule antagonists of the peroxisome proliferator-activated receptor gamma (PPARg) signaling pathway (AID 743191; calls by dose curve; further: nearly all actives have a fitted effect of over 30% in size; further: potency means the concentration at half of the fitted maximal effect). The method, boiled down: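 GeneBLAzer PPARg UAS-bla HEK293H cells, 5 h post-plating, exposed to compounds 17 h at 37C. LiveBLAzer B/G FRET substrate added for 1 h at room temperature; beta-lactamase reporter read by fluorescence intensity.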

Experiment [10] in a line: qHTS assay to identify small molecule antagonists of the peroxisome proliferator-activated receptor gamma (PPARg) signaling pathway - cell viability counter screen (AID 743194). Further: nearly all actives have a fitted effect of over 55% in size. Further: potency means the concentration at half of the fitted maximal effect. Particulars: Potency: co-treated with 50 nM rosiglitazone unless noted. In short, it runs like this:
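Cytotoxicity counter screen in PPARg-bla HEK293H cells, same wells as reporter assay. Compounds plus 50 nM rosiglitazone (final) for 17 h at 37 C, then viability read by CellTiter-Glo luminescence.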

A short description of experiment [11]: qHTS assay for small molecule agonists of the antioxidant response element (ARE) signaling pathway - cell viability counter screen (AID 743203; calls by dose curve; further: nearly all actives have a fitted effect of over 55% in size; further: potency means the concentration at half of the fitted maximal effect). In short, it runs like this:
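HepG2 cells carrying ARE-driven beta-lactamase; 2,000 cells/well; 5 hrs plating; compound pinned from DMSO; 16 hrs 37C/5% CO2; CellTiter-Glo added; 30 min RT; luminescence.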

Experiment [12] can be described thus: qHTS assay for small molecule activators of the heat shock response signaling pathway - cell viability counter screen (AID 743209). Further: nearly all actives have a fitted effect of over 50% in size. Further: potency means the concentration at half of the fitted maximal effect. The method, boiled down: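 Luminescence from CellTiter-Glo, added after the beta-lactamase FRET read, gave the viability signal. Cells were HSE-bla HeLa treated with DMSO-dissolved compounds for 5 h at 37 C following overnight plating.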

Experiment [13] is described as follows: qHTS assay for small molecule activators of the heat shock response signaling pathway (AID 743210; active means well fitted activation curve with a large enough effect in the signal ratio in the repeat runs, with a control signal flat, not every such curve was filed as active; the % refers to the signal ratio; further: series mostly up to about 63 µM). The method, boiled down:
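HSE-bla HeLa cells (beta-lactamase reporter under heat shock response elements), plated overnight, then exposed to compounds 5 h at 37 C; LiveBLAzer B/G FRET substrate added, 2.5 h at room temperature, fluorescence intensity read.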

A short description of experiment [14]: qHTS assay to identify small molecule agonists of the peroxisome proliferator-activated receptor delta (PPARd) signaling pathway - cell viability counter screen (AID 743211). Further: nearly all actives have a fitted effect of over 55% in size. In short, it runs like this:
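In the same wells used for beta-lactamase reporter measurement, cytotoxicity is scored by CellTiter-Glo. HEK293H PPARd-bla cells receive compound for 17 h at 37C following a 5 h settling period.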

A short description of experiment [15]: qHTS assay for small molecule agonists of the antioxidant response element (ARE) signaling pathway (AID 743202; active means well fitted activation curve with a large enough effect in the signal ratio in the repeat runs, not every such curve was filed as active; the % refers to the signal ratio; further: potency means the concentration at half of the fitted maximal effect). The method, boiled down:
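ARE-bla HepG2 cells (beta-lactamase reporter under the antioxidant response element), plated 5 hours, then exposed to compounds 16 hours at 37 C. LiveBLAzer B/G FRET substrate added for 2 hours at room temperature; fluorescence intensity read.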

Experiment [16] deals with Estrogen receptor (Homo sapiens) (UniProt P03372). Kind of experiment: qHTS assay to identify small molecule agonists of the estrogen receptor alpha (ER-alpha) signaling pathway (AID 743075; calls by dose curve;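 further: HEK293 GripTite cells with ER-alpha and UAS-driven beta-lactamase reporter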).
Estrogen receptor (Homo sapiens), sequence (P03372 whole entry, looked up): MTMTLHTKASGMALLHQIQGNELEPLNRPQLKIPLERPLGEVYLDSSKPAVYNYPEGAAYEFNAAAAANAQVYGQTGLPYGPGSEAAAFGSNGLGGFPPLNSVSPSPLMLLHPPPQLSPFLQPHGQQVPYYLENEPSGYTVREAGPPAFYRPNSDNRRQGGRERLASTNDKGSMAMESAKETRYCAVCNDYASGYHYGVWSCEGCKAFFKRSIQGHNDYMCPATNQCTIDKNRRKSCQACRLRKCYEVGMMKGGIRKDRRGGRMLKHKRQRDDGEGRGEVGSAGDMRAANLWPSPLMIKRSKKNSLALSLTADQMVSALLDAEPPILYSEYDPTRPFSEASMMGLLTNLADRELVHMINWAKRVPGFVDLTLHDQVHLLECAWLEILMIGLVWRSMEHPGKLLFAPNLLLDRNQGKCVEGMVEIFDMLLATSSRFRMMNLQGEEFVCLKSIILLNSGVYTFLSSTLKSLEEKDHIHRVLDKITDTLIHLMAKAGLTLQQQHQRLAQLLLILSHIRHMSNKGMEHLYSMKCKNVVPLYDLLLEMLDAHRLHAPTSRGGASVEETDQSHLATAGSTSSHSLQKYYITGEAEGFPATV
Experiment [17] in a line: qHTS assay to identify small molecule antagonists of the estrogen receptor alpha (ER-alpha) signaling pathway using the BG1 cell line (AID 743080; calls by dose curve;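 further: BG1 cells stimulated with 17beta-estradiol alongside compound; potency means the concentration at half of the fitted maximal effect; nearly all actives have a fitted effect of over 25% in size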). In short, it runs like this: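 Luciferase inhibition measured with ONE-Glo after 30 min at RT in BG1Luc4E2 cells given test compounds and 17beta-estradiol for 21.5 h at 37 C; CellTiter-Fluor viability read in the same wells beforehand.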

Values joined by “and” are separate entries in the source; they are usually repeats but may differ in a detail not shown here. Identical values can stand only once. Inconclusive results are not listed. Some compounds were tested as several samples or in several runs, with calls that do not always agree. Active and inactive are the calls of the source. Unless noted, the call rests on the fitted dose curve; in most records, active means well fitted curve in the direction sought with a large enough effect in the repeat runs; inconclusive means weak or mixed curves; inactive means no such curve, though single readings can be large; an effect the other way counts as inactive or inconclusive.

Aryl hydrocarbon receptor (Homo sapiens), sequence (P35869 whole entry, looked up): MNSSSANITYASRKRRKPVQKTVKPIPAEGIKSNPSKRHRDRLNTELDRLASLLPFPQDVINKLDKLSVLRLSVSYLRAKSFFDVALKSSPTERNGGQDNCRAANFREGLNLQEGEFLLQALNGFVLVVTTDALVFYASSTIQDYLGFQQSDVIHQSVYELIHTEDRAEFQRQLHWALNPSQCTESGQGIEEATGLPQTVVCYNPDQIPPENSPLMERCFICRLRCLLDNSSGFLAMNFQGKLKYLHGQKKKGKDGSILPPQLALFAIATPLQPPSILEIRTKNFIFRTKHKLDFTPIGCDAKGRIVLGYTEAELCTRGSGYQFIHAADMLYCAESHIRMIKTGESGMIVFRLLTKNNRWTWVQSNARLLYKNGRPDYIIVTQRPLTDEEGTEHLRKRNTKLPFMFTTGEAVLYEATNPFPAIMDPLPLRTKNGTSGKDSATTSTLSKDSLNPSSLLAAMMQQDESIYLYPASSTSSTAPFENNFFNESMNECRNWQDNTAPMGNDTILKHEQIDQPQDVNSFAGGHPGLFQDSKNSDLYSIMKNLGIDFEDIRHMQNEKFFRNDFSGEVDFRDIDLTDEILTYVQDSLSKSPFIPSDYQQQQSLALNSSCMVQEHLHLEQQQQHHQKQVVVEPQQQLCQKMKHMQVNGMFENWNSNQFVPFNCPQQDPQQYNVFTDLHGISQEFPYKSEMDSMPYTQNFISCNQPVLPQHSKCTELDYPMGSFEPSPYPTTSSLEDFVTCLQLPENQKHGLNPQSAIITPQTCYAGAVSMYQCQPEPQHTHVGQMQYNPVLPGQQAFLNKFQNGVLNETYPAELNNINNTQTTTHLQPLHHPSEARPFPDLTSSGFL

For the compound `CC(C)(C)c1ccccc1O`, the Potency result (in experiment [1]; in experiment [2]; in [3]; in experiment [4]; with Aromatase (Homo sapiens); in experiment [5]) was “inactive” each time. Besides, the Potency entry in experiment [6], in experiment [7], in experiment [8], in experiment [9], in [10] and in experiment [11] was “inactive” each time. Also, the Potency entry in experiment [12], in experiment [13] and in experiment [14] was “inactive” throughout.

Regarding `CC(C)(OOC(C)(C)c1ccccc1)c1ccccc1`, the Potency in experiment [1] was 53.7 µM (active) and 43.3 µM (active); in experiment [12], 48.3 µM (active) and inactive. Besides, the Potency entry (in experiment [2]; in experiment [3]; in experiment [4]; with Aromatase (Homo sapiens); in [5]; in experiment [6]) was “inactive” in each case. For the same compound, the Potency entry in experiment [7], in experiment [8], in experiment [10], in experiment [15], in experiment [11] and in [13] was “inactive” in each case.

As to `C=C(C)[C@H]1Cc2c(ccc3c2O[C@@H]2COc4cc(OC)c(OC)cc4[C@@H]2C3=O)O1`, the Potency in experiment [1] is 237 nM (active) and 34.8 nM (active) and 61.1 nM (active); in [3] it was 67.4 nM (active) and 44.2 nM (active); in [4] it was 7.8 µM (active) and 38.6 µM (active); in the experiment with Aromatase (Homo sapiens), 15 µM (active) and 34.8 µM (active) and 34.4 µM (active); in [5] it was 34.8 µM (active) and 34.4 µM (active); in experiment [7] it was “inactive and 39.1 µM (active) and 21.7 µM (active)”. The Potency was 13.3 µM (active) in [9]; 7.7 nM (active) in [15]; 15.6 µM (active) and 3.86 µM (active) and 3.76 µM (active) in experiment [11]. In addition, the Potency result in [2], in [8], in [10], in experiment [12] and in experiment [14] was “inactive” throughout.

Consider `Cc1cccc(N)c1N`, for which the Potency entry (in [1]; in experiment [2]; in experiment [3]; in experiment [4]; with Aromatase (Homo sapiens); in experiment [5]) was “inactive” throughout. Moreover, the Potency entry in experiment [7], in experiment [8], in experiment [9], in experiment [10], in [11] and in experiment [12] was “inactive” throughout. Also, the Potency result in [13] and in experiment [14] was “inactive” in each case. Also, the Potency in experiment [6] is 11.8 µM (active) and 43.3 µM (active); in [15] it was 9.36 µM (active) and 17.2 µM (active).

On to `Nc1ccc(Cl)c(Cl)c1`, for which the Potency result (in experiment [1]; in experiment [2]; in [3]; in [4]; with Aromatase (Homo sapiens); in experiment [5]) was “inactive” throughout. Also, the Potency result in experiment [7], in experiment [10], in [15], in experiment [11], in [12] and in [13] was “inactive” in each case.

`C=CCc1ccc(OC)cc1`: the Potency entry (in experiment [1]; in [2]; in experiment [3]; in experiment [4]; in the experiment with Aromatase (Homo sapiens); in experiment [5]) was “inactive” throughout. Moreover, the Potency entry in experiment [7], in experiment [8], in experiment [10], in experiment [15], in experiment [11] and in [12] was “inactive” each time. Further, the Potency result in experiment [13] is “inactive”.

On to `CC(O)CCO` (stereo not drawn), for which the Potency entry (in experiment [1]; in experiment [2]; in experiment [3]; in [4]; with Aromatase (Homo sapiens); in experiment [5]) was “inactive” throughout. The Potency result in experiment [6], in experiment [7], in [9], in [10], in experiment [15] and in experiment [11] was “inactive” in each case. In experiment [12], the Potency result is “inactive”.

On to `O=C(Nc1ccc(Br)cc1)c1cc(Br)cc(Br)c1O`, for which the Potency in experiment [1] was 8.41 µM (active) and 2.16 µM (active) and 1.93 µM (active); in experiment [3] it was 6.01 µM (active) and 4.35 µM (active) and 2.19 µM (active); in experiment [17], 15.4 µM (active); with Aromatase (Homo sapiens), “inactive and 13.7 µM (active)”; in [6], 5.31 µM (active) and 3.42 µM (active) and 3.06 µM (active); in experiment [10], 488 nM (active) and 245 nM (active) and 3.76 µM (active). Moreover, the Potency in experiment [11] was 34.2 µM (active) and 9.69 µM (active) and 13.3 µM (active). In addition, the Potency result in experiment [2], in experiment [16], in [4], in experiment [5], in experiment [7] and in experiment [8] was “inactive” in each case.

As to `CCCCC(CC)COC(=O)c1ccc(C(=O)OCC(CC)CCCC)c(C(=O)OCC(CC)CCCC)c1` (stereo not drawn), the Potency result (in experiment [1]; in experiment [2]; in experiment [3]; in experiment [4]; with Aromatase (Homo sapiens); in experiment [5]) was “inactive” in each case. Moreover, the Potency result in experiment [7], in [9], in [10], in experiment [15], in experiment [11] and in experiment [12] was “inactive” each time. In addition, in [14], the Potency entry was “inactive”.
